The source of these data is PubChem BioAssay (NCATS).

Results filed as inconclusive are left out. Unmarked numbers belong to inactive results. Calls of active or inactive are those of the source. The call rests on the fitted dose curve.
On the % scale 0 is the no-effect control and ±100 the full control effect; potency means the concentration at half of the fitted maximal effect.

The target in this assay is Atrial natriuretic peptide receptor 2 (Homo sapiens) (UniProt P20594). Put plainly: Natriuretic polypeptide receptor (hNpr2) antagonism - Pilot subtype selectivity assay (AID 1347050). As to conditions: NPR2-expressing cells, cGMP antagonist-mode read-out; series mostly up to 38.3 µM; activity change, negative = inhibition: at the top concentration. How it is done: F. Fan, B. F. Binkowski, B. L. Butler, P. F. Stecha, M. K. Lewis, K. V. Wood, Novel genetically encoded biosensors using firefly luciferase. ACS Chem Biol 3, 346-351 (2008).
Sequence of Atrial natriuretic peptide receptor 2 (Homo sapiens) (P20594 whole entry, looked up): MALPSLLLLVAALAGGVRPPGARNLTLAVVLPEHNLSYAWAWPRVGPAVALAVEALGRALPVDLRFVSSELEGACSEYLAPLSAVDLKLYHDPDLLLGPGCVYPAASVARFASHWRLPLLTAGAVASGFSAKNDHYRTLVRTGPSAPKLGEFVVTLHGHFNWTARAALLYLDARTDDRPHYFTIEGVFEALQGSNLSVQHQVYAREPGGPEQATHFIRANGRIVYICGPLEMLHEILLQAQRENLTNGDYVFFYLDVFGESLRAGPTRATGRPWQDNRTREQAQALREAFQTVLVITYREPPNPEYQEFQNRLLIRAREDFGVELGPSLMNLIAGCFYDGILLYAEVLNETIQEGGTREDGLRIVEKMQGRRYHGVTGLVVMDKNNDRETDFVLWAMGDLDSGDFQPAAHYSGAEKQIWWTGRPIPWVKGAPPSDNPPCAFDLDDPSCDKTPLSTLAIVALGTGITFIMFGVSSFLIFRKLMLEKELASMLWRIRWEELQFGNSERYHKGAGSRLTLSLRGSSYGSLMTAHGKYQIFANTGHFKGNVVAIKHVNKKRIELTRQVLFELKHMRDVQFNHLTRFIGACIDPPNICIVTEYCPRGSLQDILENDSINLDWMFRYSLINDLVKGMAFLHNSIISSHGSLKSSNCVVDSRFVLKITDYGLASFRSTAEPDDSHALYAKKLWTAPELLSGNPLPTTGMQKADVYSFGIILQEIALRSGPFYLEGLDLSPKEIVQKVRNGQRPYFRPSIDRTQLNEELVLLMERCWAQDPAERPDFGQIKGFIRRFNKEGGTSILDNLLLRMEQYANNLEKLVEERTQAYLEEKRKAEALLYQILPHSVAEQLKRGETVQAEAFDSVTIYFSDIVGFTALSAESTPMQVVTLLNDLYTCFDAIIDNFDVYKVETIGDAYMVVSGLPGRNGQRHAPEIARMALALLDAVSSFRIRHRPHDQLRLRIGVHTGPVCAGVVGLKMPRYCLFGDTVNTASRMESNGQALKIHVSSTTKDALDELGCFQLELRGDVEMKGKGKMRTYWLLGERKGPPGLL
PROTOCOL TABLE (as described by Inglese J, Shamu CE and Guy RK. 2007)
SEQUENCE No. (e.g., 1, 2, 3, etc.); […] (e.g., Cells, Incubation, Reagent, etc.); VALUE and DESCRIPTION.
1. Cells. Seed 1500 HEK293 cGMP-sensor cells expressing hNpr2 per well in 4uL into Greiner 1536-well white/solid bottom high base, TC plates.
2. Incubation. Incubate plated cells at 37C in 5% CO2, 95% RH overnight.
3. Reagent. Add 1uL per well GloSensor reagent from Promega (2% final concentration) or CO2 independent media vehicle control to respective columns of Greiner 1536-well plates.
4. Incubation. Incubate plated cells at ambient temperature for 2 h., protect from light.
5. Compounds. Library compounds and DMSO vehicle control added at 23nL per well, transferred by Pin Tool.
6. Incubation. Incubate plated cells for 30 min. at ambient temperature, protect from light.
7. Detector. GloSensor baseline pre-read luminescence measured using CCD-based camera (Viewlux).
8. Compound. Add 1uL of hNppC peptide to 1 nM final concentration to stimulate hNpr2 or CO2 independent media as vehicle control.
9. Incubation. Incubate treated cells at ambient temperature for 20 min., protect from light.
10. Detector. GloSensor post-hNppC luminescence measured using CCD-based camera (Viewlux).
NOTES (numbers refer to Sequence numbers above)
1. HEK293 cells expressing hNpr2 and GIP/pGS-40F were grown to 85-95% confluence (48-72 h) in T175 culture flasks (CO2 independent media supplemented with 10% FBS, 1% Pen/Strep antibiotics, and 1 ug/mL puromycin). Trypsinize and harvest cells from T175 culture flasks and filter through 40 um cell strainer. Cells counted with Invitrogen Countess (30,000,000 - 50,000,000 cells/flask). Cells diluted to a final concentration of 375 cells/uL in CO2 independent media and a Millipore multidrop used to dispense 1500 cells per well (4uL/well) into 9 x1536-well Greiner White/Solid bottom, high base tissue-culture treated (TC) plates and one Aurora 1536-well Black/Clear bottom, low base, TC plate (for visual inspection of cell health throughout the duration of the assay).
2. Cells incubated for 24 h. at 37C in 95% RH incubator with metal lid having gas-exchange holes.
3. Prepare GloSensor Reagent (Promega): Reconstitute GloSensor luciferase substrate by adding 8.2mL Hepes buffer to 250mg substrate, mix well, protect from light and stored at -80C. Prepare a fresh 12% GloSensor solution in CO2 independent supplemented plating media (see above). Mix well and store at ambient temperature, protected from light. 1uL 12% GloSensor Luciferase Reagent added (2% final concentration) to respective columns of 9 x 1536-well Greiner plate with BioRaptr, 1uL CO2 independent plating media added to respective columns as vehicle control with BioRaptr.
4. Cells incubated for 2 h. at ambient temperature, protected from light with metal lid having gas-exchange holes.
5. 23nL of LOPAC1280 library compounds (7 plates) or DMSO vehicle control transferred to 9 Greiner white/solid bottom high base, TC plates in 7 interplate 1:5 titrations (see Yasgar, A. et al. 2008) with Pintool. Two of the 9 plates are DMSO-only in compound field at beginning and end of compound library-treated plates.
6. Cells incubated for 30-50 min. at ambient temperature protected from light with metal lid having gas-exchange holes.
7. Read cellular baseline GloSensor luminescence in presence of test library compounds on the ViewLux [Exposure = 10 s.; Gain = High; Speed = Slow; and Binning = 2X.]
8. hNppC peptide agonist solution prepared at 1 mM (in H2O) stock concentration. From this a working dilution was prepared at 6 nM in CO2 Independent media. […]
With `C=CC1(C)CC(=O)C2(O)C(C)(O1)C(OC(C)=O)C(O)C1C(C)(C)CCC(O)C12C` (stereo not given), the “activity change, negative = inhibition” value is 0.171%. The same measure, in the same setting: with `Cc1nc(N=Nc2ccc(C(=O)O)cc2)c(COP(=O)(O)O)c(C=O)c1O` the figure was 13.5%.

For `CC1CNCCN1S(=O)(=O)c1cccc2cnccc12` (stereo not given), the “activity change, negative = inhibition” value is 0.0422%.

Regarding `O=C(O)C1=CC(=C(c2ccc(O)c(C(=O)O)c2)c2ccc(O)c(C(=O)O)c2)C=CC1=O`, the “activity change, negative = inhibition” value is 7.44%. Consider `CC(=O)C(C)=O`, for which the “activity change, negative = inhibition” value is 2.69%. In the case of `Fc1ccc(CN(C2=NCCN2)c2c(Cl)cccc2Cl)cc1`, the “activity change, negative = inhibition” value was -15%. Still for that read-out and setting: the result for `OC1(c2ccc(Cl)cc2)CCN(Cc2c[nH]c3ccccc23)CC1` reads -3.69%; that for `[Li+]`, 15.5%. The same measure, in the same setting: with `c1ccc2nc(C3=NCCN3)ccc2c1` the figure was -4.28%; with `CSC(N)=NCCC[C@H](N)C(=O)O`, -5.91%. As for `COc1cccc(OC)c1OCCNCC1CSc2ccccc2O1` (stereo not given), the “activity change, negative = inhibition” value was 2.51%. Consider `NC(=O)CC[C@H](N)C(=O)O`, for which the “activity change, negative = inhibition” value was -1.11%. On the same count and under the same terms, the result for `CCCn1c(=O)c2[nH]c(C3CCCC3)nc2n(CCC)c1=O` reads 17.9%. The same measure, in the same setting: the result for `O=c1cc(O)cc(/C=C/c2ccc(O)c(O)c2)o1` reads 10.4%; that for `NC(N)=NC(N)=Nc1ccccc1`, -1.19%; that for `CC1C(=O)N(C)C(=O)c2nc[nH]c21` (stereo not given), 3.26%. Consider `O=C(O)/C=C/c1ccc(O)c(O)c1`, for which the “activity change, negative = inhibition” value was 2.72%. Regarding `CC(=O)NNC(=O)N1Cc2ccccc2Oc2ccc(Cl)cc21`, the “activity change, negative = inhibition” value was 3.84%. With `O=C(OCCN1CCOCC1)C1(c2ccccc2)CCCCC1`, the “activity change, negative = inhibition” value is 5.17%.

Regarding `O=c1[nH]c2ccccc2c2ccccc12`, the “activity change, negative = inhibition” value was 20.6%. On the same count and under the same terms, with `COC(=O)C1=C(C)NC(C)=C([N+](=O)[O-])C1c1ccccc1C(F)(F)F` (stereo not given) the figure was 7.8%; with `C[C@H](NC(=O)/C(C#N)=C/c1ccc(O)c(O)c1)c1ccccc1`, -3.25%. In the case of `Cc1nc2n(c(=O)c1CCN1CCC(c3noc4cc(F)ccc34)CC1)CCCC2O` (stereo not given), the “activity change, negative = inhibition” value is 3.78%.

As to `CCN1C(=O)C=CC1=O`, the “activity change, negative = inhibition” value is 5.79%. In the case of `COc1ccccc1N1CCN(CCCCNC(=O)c2ccc3ccccc3c2)CC1`, the “activity change, negative = inhibition” value is -6.36%. Same read-out and setting: with `CNc1ncnc2c1ncn2[C@H]1C[C@H](OP(=O)(O)O)[C@@H](COP(=O)(O)O)O1` the figure was 5.84%; with `N=C(N)c1ccc(OCCCCCOc2ccc(C(=N)N)cc2)cc1` (tested in a mixture with another compound), -23.1%.

For the molecule `C[C@]12C=CC(=O)C=C1CC[C@@H]1C2=CC[C@]2(C)[C@@H](C(=O)CN3CCN(c4cc(N5CCCC5)nc(N5CCCC5)n4)CC3)CC[C@@H]12`, the “activity change, negative = inhibition” value was 5.28%. Still for that read-out and setting: with `Nc1ncnc2c1nc(Sc1ccc(Cl)cc1)n2[C@H]1OC2COP(=O)(O)O[C@@H]2C1O` (stereo not given in full) the figure was 8.96%; with `N=C(N)c1ccccc1`, -1.85%.

In the case of `COc1cc(/C=C(\C#N)C(=O)Nc2nnc(C(F)(F)F)s2)ccc1OCc1ccc(C(F)(F)F)cc1C(F)(F)F`, the Potency is 16.5 µM (active).

`Cn1c(=O)c2[nH]c(-c3ccc(S(=O)(=O)O)cc3)nc2n(C)c1=O`: the “activity change, negative = inhibition” value is 0.186%.

As for `CC(=O)O[C@H]1Cc2ccccc2N(C(N)=O)c2ccccc21`, the “activity change, negative = inhibition” value was -1.82%. `CCSC(=N)N`: the “activity change, negative = inhibition” value was 0.572%. As to `Cc1nc2c(OCc3ccccc3)cccn2c1CC#N`, the “activity change, negative = inhibition” value is -3.55%. Same read-out and setting: with `NCCCCN` the figure was 4.32%. `CC(C)(C)c1cc(/C=C(\C#N)C(N)=S)cc(C(C)(C)C)c1O`: the Potency was 4.65 µM (active). On to `CCCC[C@@]1(C2CCCC2)Cc2cc(OCC(=O)O)c(Cl)c(Cl)c2C1=O`, for which the “activity change, negative = inhibition” value is -1.25%. As to `O=C(O)Cc1c[nH]c2ccc(O)cc12`, the “activity change, negative = inhibition” value is 2%. Regarding `O[Si](CCCN1CCCCC1)(c1ccc(F)cc1)C1CCCCC1` (stereo not given), the “activity change, negative = inhibition” value was -13.6%.
